ChEMBL document CHEMBL3988442, “University of Dundee, Small-Polar-MMV Screening Library” (2021)
In all, about 69,000 compounds went through this assay and about 420 (0.61%) showed an effect of 50% or more. What follows is part of a selection rich in strong results, with near analogues and random picks from the rest.

target: T1, Histidine--tRNA ligase (Leishmania infantum) (UniProt A4I591); assay: Leishmania infantum Histidine tRNA synthetase (LdHisRS); type: functional; parameters: scale not given: in the data most compounds retested in dose-response had high values; details: 30 µM
T1 sequence (whole entry): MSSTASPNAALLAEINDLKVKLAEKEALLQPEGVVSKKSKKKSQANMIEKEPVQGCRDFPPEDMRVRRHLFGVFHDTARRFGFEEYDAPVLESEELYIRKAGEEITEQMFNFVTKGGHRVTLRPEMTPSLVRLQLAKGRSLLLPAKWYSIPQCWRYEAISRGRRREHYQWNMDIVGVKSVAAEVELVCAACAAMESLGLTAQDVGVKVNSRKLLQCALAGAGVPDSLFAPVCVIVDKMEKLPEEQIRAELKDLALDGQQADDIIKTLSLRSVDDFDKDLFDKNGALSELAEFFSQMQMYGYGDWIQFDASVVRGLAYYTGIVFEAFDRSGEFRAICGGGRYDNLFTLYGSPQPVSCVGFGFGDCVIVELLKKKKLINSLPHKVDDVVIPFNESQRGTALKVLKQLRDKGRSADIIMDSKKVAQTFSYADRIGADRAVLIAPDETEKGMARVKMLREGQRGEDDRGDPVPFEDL

Row | SMILES | Percent Effect [%]
1 | Cn1nc2c(cc1=O)CN(Cc1ccc(-n3cccn3)cc1)CC2 | 33.3
2 | CCN(Cc1ccc2cccc(O)c2n1)CC1CCCO1 (stereo unspecified) | 74
3 | COc1ccc(-n2c(CO)nc3ccccc32)cc1CO | 34.3
4 | O=C1NCCN1C1CCCN(Cc2coc(-c3cccs3)n2)C1 (stereo unspecified) | 13.4
5 | O=C(Nc1ccc(=O)n(Cc2ccccc2Cl)c1)C1CC1 | 114
6 | Cc1cnc(N2CCN(C)CC2)nc1-c1ccnn1C | 7.84
7 | CN(C)C(=O)[C@H]1C[C@H]2OCC[C@H]2N(Cc2ccc3c(c2)OCO3)C1 | 29.4
8 | O=C(C1=CCCC1)N1C[C@H](Oc2cccnc2)[C@H]2OCCC[C@H]21 | 3.85
9 | CCn1nc2c(cc1=O)CN(Cc1nc(-c3cccs3)no1)CC2 | 25.9
10 | Cc1cccc(CO[C@@H]2CC[C@H]3[C@H]2OCCN3Cc2cc(C)on2)n1 | 22.2
11 | CCCn1cc(NC(=O)c2ccc(NC(=O)NC3CC3)cc2)ccc1=O | 92.8
12 | COc1ccc2c(c1)CC(NCc1cccc(CO)c1)CC2 (stereo unspecified) | 15.4
13 | Cc1cnc(N2C[C@@H]3[C@@H](C(=O)NCC(C)C)CCS(=O)(=O)[C@@H]3C2)nc1 | 12.3
14 | O=c1[nH]c2cc3c(cc2cc1CN1CCCC1c1ccccn1)CCC3 (stereo unspecified) | 43.4
15 | CCOC1CCN(C(=O)NCc2ccc(C(=O)N(C)C(C)C)cc2)CC1 | 16.7
16 | CC(C)Nc1nc(N2CCCC2)nc2c1CN(C)CC2 | 5.56
17 | COc1ccccc1C(C)(C)NCc1ccc(C)o1 | 2.86
18 | Cn1nc2c(cc1=O)CN(CC(=O)Nc1ccc(Cl)cn1)CC2 | 103
19 | Cc1n[nH]c(C)c1-c1c(C#N)c(N)nc2c1CCc1[nH]ccc1-2 | 108
20 | Cc1ccc(NS(=O)(=O)c2cnn(-c3ccccc3)c2)c(C(=O)O)c1 | 69.6
21 | CCOCCN1CCN(Cc2nnc(-c3ccco3)o2)CC1 | 8.51
22 | Nc1nccc(C2CN(Cc3ccc(-c4ccccc4C(=O)O)o3)C2)n1 | 54.9
23 | O=S1(=O)C[C@@H]2[C@H](C1)N(Cc1cc(F)cc(Cl)c1)CCN2CCO | 0

Row | SMILES | Percent Effect [%]
24 | Cn1cc(NC(=O)C2CC(c3ccccc3)C2)ccc1=O (stereo unspecified) | 71.3
25 | O=C(c1cscn1)N1CCO[C@H]2[C@@H](Oc3ccccn3)CC[C@@H]21 | 7
26 | Cn1cc(Br)cc(NC(=O)Cc2cccs2)c1=O | 34
27 | Cc1ccc(N2CCc3sc(C(=O)N4CCOCC4)cc32)nn1 | 50
28 | Cc1nnc([C@@H]2CC[C@@H]3[C@@H](CCN3C3CCC3)O2)o1 | 5.26
29 | Cc1cc(C(=O)Nc2cccn(Cc3ccccc3)c2=O)no1 | 23.9
30 | c1ccc(-c2cc(CN3C[C@@H]4CC[C@H](C3)N(CC3CC3)C4)on2)cc1 | 26.7
31 | Cc1ccc(N2CC[C@@H]3O[C@@H](COCc4cccnc4)CC[C@@H]32)nn1 | 13.2
32 | CCOCCN1CCc2cncnc2C1 | 32.3
33 | CS(=O)(=O)c1ccc(CN2C[C@H]3CC[C@@H]2CN(c2ncccn2)C3)cc1 | 15
34 | Cc1noc([C@H]2C[C@H]3OCC[C@H]3N(C3CCC3)C2)n1 | -1.06
35 | Cc1nc(COC[C@@H]2CC[C@H]3[C@H](CCN3C(=O)C3CC3)O2)cs1 | 14.7
36 | Cc1nn(C)c(C)c1S(=O)(=O)N1CC[C@@H]2O[C@@H](C)C[C@H]2C1 | 7.69
37 | O=C1CCC(C(=O)Nc2cnn(-c3ccccc3Cl)c2)N1 (stereo unspecified) | 19.5
38 | CC(O)c1cccc(-n2c(CCC(=O)O)nc3ccccc32)c1 (stereo unspecified) | 40
39 | COCCN1CCCn2cnc(CN(C)C(C)C)c2C1 | 30
40 | Cn1nc2c(cc1=O)CN(CC(=O)Nc1nccs1)CC2 | 48.2
41 | CCN(C(=O)c1nc2c(s1)CCCN2Cc1ccccc1)C(C)C | 74.4
42 | CCOC1CCN(C(=O)NCc2ccc(CN3CCOCC3)cc2)CC1 | 13.5
43 | CN(C)C(=O)N1C[C@H](Oc2ccccn2)[C@H]2OCCC[C@H]21 | 8.74
44 | CC1CCN(C(=O)[C@H]2C[C@@H]3CCN(CC4CCOCC4)C[C@@H]3O2)CC1 | 12
45 | O=C(NCc1ccccn1)[C@@]12CCO[C@@H]1CCN(c1ncccn1)C2 | 15.4
46 | CCOc1nnc(CN(C)C2CCCN(c3ccc(C)nn3)C2)s1 (stereo unspecified) | 27

Row | SMILES | Percent Effect [%]
47 | COc1cccn(CC(=O)N(C)CCSC)c1=O | 32
48 | O=C1CO[C@H]2CN(S(=O)(=O)c3ccccc3)C[C@H]2N1CC1CCCCC1 | 27.8
49 | CN1CC[C@@H]2[C@@H](CO[C@H]2CNC(=O)c2nccn2C)C1 | 16
50 | Cc1ccc(S(=O)(=O)Nc2ccc(-n3nnn(C)c3=O)cc2)cc1 | 12.2
51 | CC(C)c1cc(N2CCC(N)CC2)n2nccc2n1 | 22.9
52 | Cc1ccc(C(=O)N2C[C@@H]3[C@@H](C2)OCC(=O)N3Cc2cccnc2)o1 | 22.1
53 | CCn1cc(CNc2ccc(Br)c(OC)c2)cn1 | 16.9
54 | Cc1ccc(N2CC[C@@H]3[C@@H]2CCN3C(=O)c2cscn2)nn1 | 7.89
55 | Cc1nnc([C@@]23CCO[C@@H]2CCN(Cc2cccc4ccccc24)C3)o1 | 5.94
56 | CCCc1nc(CN2CCOC(CNc3cccnn3)C2)cs1 (stereo unspecified) | 69
57 | CN(C)C(=O)[C@H]1C[C@@H]2CN(c3ncccn3)C[C@H]1O2 | 22.2
58 | CCC(C)Sc1ncc(-c2c(C#N)c(N)nc3c2COCC3)cn1 (stereo unspecified) | 2.17
59 | CC(C)n1nc2c(cc1=O)CN(c1ncnc3ccsc13)CC2 | 11.7
60 | Cc1nc(C(=O)N2C[C@@H]3CN(S(C)(=O)=O)CCO[C@@H]3C2)cs1 | 8.77
61 | CC(=O)N1[C@H](CN(C)C)C[C@@H]2CN(c3ncc(F)cn3)CC[C@@H]21 | 14.5
62 | CS(=O)(=O)N1C[C@@H]2CC[C@H](C1)N(C(=O)Cn1ccc3ccccc31)C2 | 11.6
63 | Cc1cc(-c2cnc(C)nc2CN(C)C(=O)c2ccccn2)on1 | 2.07
64 | Cc1nccn1-c1ccc(NS(=O)(=O)c2cnn(C(C)C)c2)cn1 | 50.6
65 | CC(C)N1c2sc(-c3ccsc3)nc2CC1C(=O)NC1CC1 (stereo unspecified) | 30
66 | Cn1nc2c(cc1=O)CN(Cc1coc(-c3cccc(F)c3)n1)CC2 | 90.3
67 | CCCS(=O)(=O)N1C[C@@H](Oc2ncccc2F)[C@H]2OCCC[C@H]21 | 8.22
68 | Fc1cccc(CN2CCC(c3cc4ncccc4cn3)CC2)c1F | 29.6
69 | Cc1nnsc1CN1C[C@H]2CC[C@@H]1CN(Cc1ccc(F)cc1)C2 | 8.33

Row | SMILES | Percent Effect [%]
70 | Cc1cc(C(=O)N2C[C@@H]3COC[C@]3(CN(C)C)C2)sc1C | -39.3
71 | OCCNc1cc(-c2nccnc2N2CCCC2)c2cc[nH]c2n1 | 62.8
72 | COCCOc1ncccc1C(=O)N1CCCCC1c1nccs1 (stereo unspecified) | 14.9
73 | O=C1NCCO[C@H]2CN(C(=O)Cc3ccco3)CC[C@@H]12 | 18
74 | O=C(c1ccnnc1)N1C[C@H]2CN(Cc3cccc(F)c3)C(=O)[C@H]2C1 | 0.917
75 | CC(C)c1nnc(NC(=O)N2CCN(C)CC2c2ccccc2)s1 (stereo unspecified) | 4.17
76 | O=C1CC(c2cccnc2)c2c(c(C(=O)O)cn2-c2ccc(Cl)cc2)N1 (stereo unspecified) | 27.2
77 | CN(C)C(=O)CN1C[C@@H]2CC[C@H](C1)N(Cc1cc(F)ccc1F)C2 | 1.91
78 | Nc1nc(N2CCCC(COc3ccc(F)cc3)C2)c2nc[nH]c2n1 (stereo unspecified) | 81.9
79 | COc1cccc(CN(C)C(=O)CN2CC(n3nc(C)cc3C)C2)c1 | 62.9
80 | Cc1cc(=O)n(C)cc1NC(=O)Cc1cc(F)ccc1F | 107
81 | COCCn1cc(NC(=O)C(C)CCc2ccccc2F)ccc1=O (stereo unspecified) | 102
82 | N#CCCSc1sc2c(O)cc(O)nc2c1C#N | 74.2
83 | O=C(CC1CC1)N1C[C@@H]2CN(c3ccccc3)C(=O)[C@@H]2C1 | 21.1
84 | CN(CCOCC1CC1)C(=O)Cn1cccc(C(F)(F)F)c1=O | 15.4
85 | CS(=O)(=O)N1C[C@@H]2CC[C@H](C1)N(Cc1ccsc1)C2 | 31.2
86 | COc1ccc(N2Cc3nc(N)ncc3C2=O)cc1 | 0
87 | COc1ccc(CC(=O)N2CC[C@@H]3NC(=O)CC[C@@H]32)cc1 | 8.77
88 | COCCN1CCC(C)(c2cc(O)[nH]n2)CC1 | 50
89 | COc1ccccc1CC(=O)N1CC[C@H](O)[C@]2(CCCO2)C1 | 18.8
90 | Cn1cc(NC(=O)Nc2ccccn2)cc(Cl)c1=O | 121
91 | CC(C)(C)CC(=O)Nc1ccccc1SCC(N)=O | 9.57
92 | CCn1ncnc1C1CC(=O)NCc2nc(N3CCCC3)sc21 (stereo unspecified) | 15.7

Row | SMILES | Percent Effect [%]
93 | c1cc(CN2CCCCC2)cc(NCc2cc[nH]n2)c1 | 15.8
94 | O=C1CC[C@H]2CN(C3CCOCC3)CC[C@H]2N1CCC1=CCCCC1 | 15.6
95 | Cn1cc(CN2CCC[C@]3(C(=O)O)CN(c4ncccn4)C[C@@H]3C2)cn1 | 27.8
96 | Cn1nc2c(cc1=O)CN(c1ncnc3ccsc13)CC2 | 100
97 | Cn1cc(CN2CC[C@@H]3[C@H]2CCC(=O)N3c2ccccc2)cn1 | 5.56
98 | COCC(O)CNc1cncc(Br)c1 (stereo unspecified) | 60.3
99 | OCCN1CCC2(CCc3cc(-c4ccoc4)ccc32)CC1 | 24
100 | CC(=O)N1CCO[C@@H]2CN(S(=O)(=O)c3ccc(F)cc3)CC[C@@H]2C1 | 17
101 | Cc1nc[nH]c1CNC1CC(=O)N(CCc2cccc(Cl)c2)C1 (stereo unspecified) | 7.45
102 | Cc1ocnc1C(=O)N1CCN(C(=O)CC(C)C)[C@@H]2CS(=O)(=O)C[C@@H]21 | 6.67
103 | Cc1cc(CN2CCc3cncnc3C2)on1 | 24
104 | O=C(C1CCOCC1)N1CCO[C@H]2[C@H](Oc3ccccn3)CC[C@@H]21 | -1
105 | COc1ccccc1S(=O)(=O)N1CCN(C)[C@@H]2CS(=O)(=O)C[C@@H]21 | -6.67
106 | O=C(c1ccc2nccnc2c1)N1CCN(CCO)[C@@H]2CS(=O)(=O)C[C@@H]21 | 3.97
107 | CC(C)(C)n1ncc2c1NC(=O)CC2c1c(F)cccc1F (stereo unspecified) | 26
108 | COc1ncccc1C(=O)N1CC[C@H]2C[C@@H](c3noc(C)n3)O[C@@H]2C1 | 46.1
109 | COc1ccc(CN2C[C@@H]3OCCN(CCN(C)C)[C@@H]3C2)cc1 | 15.6
110 | Cc1n[nH]c(SCC(=O)N2C[C@H]3CC[C@@H]2CN(c2ncccn2)C3)n1 | 9.38
111 | Nc1nnc(SCC(=O)c2cc3c(cc2Cl)NC(=O)C3)s1 | 50
